The nature of assay [1]: ATG_GLI_CIS: Attagene CIS-FACTORIAL HepG2 Assay for human Zinc Finger Protein GLI1 (AID 2282945). As to conditions: HepG2, Attagene cis-factorial reporter mRNA, GLI element; actives raise or lower the signal. An outline of the steps: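 HepG2 cells transiently transfected with cis-promoter multiplexed reporter units report endogenous transcription factor activity. After 24 h chemical exposure, reporter mRNA was quantified by RT-PCR, 6-FAM labelling, HpaI digestion and capillary electrophoresis, with bidirectional fitting against DMSO.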

The target of assay [2] is Bile acid receptor (Homo sapiens) (UniProt Q96RI1). Kind of assay: ATG_IR1_CIS: Attagene CIS-FACTORIAL HepG2 Assay for human Nuclear Receptor Subfamily 1 Group H Member 4 (NR1H4), IR1 submotif (AID 2282946). As to conditions: IR1 reporter transcription, actives raise or lower the signal. An outline of the steps: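 Transient MRTU transfection, HepG2; 24 h dosing; RNA → RT-PCR → 6-FAM primer extension → HpaI digest → capillary electrophoresis fluorescence. Gain/loss of signal fitted relative to DMSO.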
Bile acid receptor (Homo sapiens), sequence (Q96RI1 whole entry, looked up): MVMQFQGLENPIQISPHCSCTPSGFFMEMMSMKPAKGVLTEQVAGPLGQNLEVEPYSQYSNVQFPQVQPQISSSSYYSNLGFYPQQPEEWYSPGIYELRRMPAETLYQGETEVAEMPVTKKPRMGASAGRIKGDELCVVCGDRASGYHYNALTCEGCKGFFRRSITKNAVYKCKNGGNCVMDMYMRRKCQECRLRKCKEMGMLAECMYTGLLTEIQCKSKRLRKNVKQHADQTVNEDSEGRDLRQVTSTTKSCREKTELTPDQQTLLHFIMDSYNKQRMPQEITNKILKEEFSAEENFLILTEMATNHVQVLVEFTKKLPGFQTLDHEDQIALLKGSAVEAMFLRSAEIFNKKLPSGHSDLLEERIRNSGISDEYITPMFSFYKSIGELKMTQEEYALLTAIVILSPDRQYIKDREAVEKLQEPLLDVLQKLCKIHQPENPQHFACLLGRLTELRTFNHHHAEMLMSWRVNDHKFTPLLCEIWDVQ

The nature of assay [3]: ATG_ISRE_CIS: Attagene CIS-FACTORIAL HepG2 Assay for human Interferon Regulatory Factor 1 (IRF1) binding to an Interferon-Stimulated Response Element (ISRE) (AID 2282948). As to conditions: HepG2 ISRE cis-reporter (Attagene), mRNA transcription readout; actives raise or lower the signal. The method, boiled down:
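Cell-based cis-reporter assay; HepG2; 24 h exposure; reporter mRNA by RT-PCR plus capillary electrophoresis fluorescence; activity in either direction scored relative to DMSO.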

A short description of assay [4]: ATG_M_32_CIS: Attagene CIS-FACTORIAL HepG2 Assay for M32 Transcription Factor (Internal Marker) (AID 2282949).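 Note: background control marker of the multiplexed CIS panel rather than a real target.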 The note with it: HepG2 Attagene cis-factorial M32 reporter, mRNA; actives raise or lower the signal. An outline of the steps: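 Following 24 h chemical exposure of HepG2 cells transiently expressing cis-promoter reporter constructs, reporter transcript levels were determined by RT-PCR with fluorescent labelling and capillary electrophoresis, then fitted bidirectionally against DMSO.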

Assay [5] is described as follows: ATG_M_06_CIS: Attagene CIS-FACTORIAL HepG2 Assay for M06 Transcription Factor (Internal Marker) (AID 2282950). The note with it: HepG2 Attagene CIS-FACTORIAL M06 internal marker reporter; actives raise or lower the signal. The method, boiled down: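 Cells (HepG2, transiently carrying cis-driven reporter units) receive chemical for 24 h before RNA isolation. Reporter cDNA is PCR-amplified, FAM-labelled by primer extension, HpaI-digested and sized on a capillary analyser.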

In assay [6] the target is Hypoxia-inducible factor 1-alpha (Homo sapiens) (UniProt Q16665). Briefly: ATG_HIF1a_CIS: Attagene CIS-FACTORIAL HepG2 Assay for human Hypoxia Inducible Factor 1 (HIF1A) (AID 2282951). As to conditions: HepG2 Attagene cis-factorial HIF1a reporter transcription; actives raise or lower the signal. An outline of the steps:
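Cis-element reporter constructs were transiently transfected into HepG2 cells, which were treated for 24 h; reporter RNA was reverse-transcribed, amplified, labelled and resolved by capillary electrophoresis.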

In assay [7] the target is Hepatocyte nuclear factor 6 (Homo sapiens) (UniProt Q9UBC0). Briefly: ATG_HNF6_CIS: Attagene CIS-FACTORIAL HepG2 Assay for human Hepatocyte Nuclear Factor 6 (HNF6) (AID 2282952). The note with it: HepG2 Attagene cis-factorial HNF6 reporter transcription; actives raise or lower the signal. The method, boiled down: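 HepG2, transient MRTU transfection (cis promoters); 24 h chemical exposure; total RNA → oligo(dT) RT → PCR → 6-FAM labelling → HpaI cut → CE; bidirectional fit vs DMSO.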
Hepatocyte nuclear factor 6 (Homo sapiens), sequence (Q9UBC0 whole entry, looked up): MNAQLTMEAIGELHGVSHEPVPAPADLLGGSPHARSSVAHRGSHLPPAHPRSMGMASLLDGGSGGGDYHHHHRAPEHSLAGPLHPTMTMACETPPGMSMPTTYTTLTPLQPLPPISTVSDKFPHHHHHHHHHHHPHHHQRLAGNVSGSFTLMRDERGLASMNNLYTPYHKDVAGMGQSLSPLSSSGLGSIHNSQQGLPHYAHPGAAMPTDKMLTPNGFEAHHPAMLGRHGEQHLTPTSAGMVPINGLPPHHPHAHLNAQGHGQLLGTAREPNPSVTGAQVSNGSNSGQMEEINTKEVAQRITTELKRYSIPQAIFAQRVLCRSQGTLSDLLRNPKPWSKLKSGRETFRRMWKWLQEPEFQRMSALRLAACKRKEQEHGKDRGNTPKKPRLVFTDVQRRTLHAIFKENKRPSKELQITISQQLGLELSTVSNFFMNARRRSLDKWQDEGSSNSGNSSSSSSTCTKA

For assay [8], the target named is Heat shock factor protein 1 (Homo sapiens) (UniProt Q00613). Kind of assay: ATG_HSE_CIS: Attagene CIS-FACTORIAL HepG2 Assay for human Heat Shock Transcription Factor 1 (HSE) (AID 2282953). As to conditions: HepG2 HSE cis-reporter, Attagene RNA transcription; actives raise or lower the signal. An outline of the steps: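 Liver-derived HepG2 cells carry transiently introduced multiple reporter units governed by cis promoters. Reporter RNA measured 24 h post-dose through reverse transcription, PCR amplification, fluorescent labelling and capillary electrophoresis, normalised to DMSO.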
Heat shock factor protein 1 (Homo sapiens), sequence (Q00613 whole entry, looked up): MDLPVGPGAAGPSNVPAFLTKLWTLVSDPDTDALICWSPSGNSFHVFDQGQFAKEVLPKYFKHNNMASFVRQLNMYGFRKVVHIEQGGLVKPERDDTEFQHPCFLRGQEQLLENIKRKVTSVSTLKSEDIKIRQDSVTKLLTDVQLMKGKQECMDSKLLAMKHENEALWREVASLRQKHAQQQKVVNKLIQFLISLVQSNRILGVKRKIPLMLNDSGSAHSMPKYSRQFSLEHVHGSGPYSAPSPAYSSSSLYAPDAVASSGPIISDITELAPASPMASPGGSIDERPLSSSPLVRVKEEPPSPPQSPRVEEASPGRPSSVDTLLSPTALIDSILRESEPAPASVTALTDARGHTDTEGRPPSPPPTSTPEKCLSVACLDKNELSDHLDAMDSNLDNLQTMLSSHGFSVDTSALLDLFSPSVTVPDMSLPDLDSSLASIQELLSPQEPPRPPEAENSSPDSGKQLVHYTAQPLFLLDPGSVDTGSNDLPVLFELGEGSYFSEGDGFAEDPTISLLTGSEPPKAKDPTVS

Assay [9] can be described thus: ATG_MRE_CIS: Attagene CIS-FACTORIAL HepG2 Assay for human Metal Responsive Element (MRE) (AID 2282954). The note with it: HepG2 MRE cis-reporter transcription, Attagene multiplex; actives raise or lower the signal. The method, boiled down:
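HepG2 cells transiently transfected with multiple cis-element reporter units measure endogenous MTF1-driven transcription. After 24 h compound exposure, reporter mRNA is quantified by RT-PCR with 6-FAM labelling, HpaI digestion and capillary electrophoresis; bidirectional fits versus DMSO.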

Assay [10] deals with Paired box protein Pax-6 (Homo sapiens) (UniProt P26367). Kind of assay: ATG_Pax6_CIS: Attagene CIS-FACTORIAL HepG2 Assay for human Paired Box 6 (PAX6) (AID 2282956). The note with it: HepG2 CIS-FACTORIAL PAX6 reporter transcription, RNA readout; actives raise or lower the signal. An outline of the steps:
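Multiplexed cis-reporter HepG2 system; 24 h treatment; reporter mRNA read by RT-PCR/CE fluorescence; bidirectional fit vs DMSO.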

A short description of assay [11]: ATG_PXRE_CIS: Attagene CIS-FACTORIAL HepG2 Assay for human Pregnane X Receptor Element (PXRE) (AID 2282957). As to conditions: HepG2 Attagene CIS-FACTORIAL PXRE reporter, mRNA; actives raise or lower the signal. An outline of the steps:
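Transfect HepG2 with MRTUs (cis promoter elements); dose chemical, incubate 24 h; isolate RNA, RT with oligo(dT), PCR, 6-FAM label, HpaI cut, CE. Gain/loss fit vs DMSO.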

The nature of assay [12]: ATG_PPRE_CIS: Attagene CIS-FACTORIAL HepG2 Assay for human Peroxisome Proliferator-activated Response Element (PPRE) (AID 2282958). The note with it: HepG2 PPRE cis-element reporter, Attagene transcription factor profiling; actives raise or lower the signal. An outline of the steps:
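DMSO served as negative control and baseline for bidirectional curve fitting. Signal came from PPRE-regulated reporter mRNA in HepG2 cells, measured 24 h post-dosing by RT-PCR, 6-FAM primer extension and capillary electrophoresis.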

Assay [13] can be described thus: ATG_RORE_CIS: Attagene CIS-FACTORIAL HepG2 Assay for human RAR-related Orphan Receptor Element (RORE) (AID 2282959). As to conditions: HepG2 Attagene cis-factorial RORE reporter, mRNA; actives raise or lower the signal. The method, boiled down: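 Transfect HepG2 with MRTUs; treat 24 h; extract RNA; RT with oligo(dT); PCR with reporter-specific primers; 6-FAM primer extension; HpaI digest 2 h at 37 C; capillary electrophoresis. Fit vs DMSO, bidirectional.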

Assay [14] can be described thus: ATG_Sox_CIS: Attagene CIS-FACTORIAL HepG2 Assay for human SRY-box transcription factor (SOX) (AID 2282960). The note with it: HepG2 Attagene cis-factorial SOX reporter, mRNA; actives raise or lower the signal. The method, boiled down:
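Fluorescence-labelled cDNA fragments from reporter transcripts, sized by CE, give the signal. Cells: HepG2, transiently transfected with cis-regulated reporter units. Exposure 24 h; DMSO negative control; bidirectional curve fitting.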

Assay [15] has as its target Transcription factor Sp1 (Homo sapiens) (UniProt P08047). Kind of assay: ATG_Sp1_CIS: Attagene CIS-FACTORIAL HepG2 Assay for human Specificity Protein 1 (Sp1) (AID 2282961). The note with it: HepG2 Sp1 cis-reporter transcription, actives raise or lower the signal. An outline of the steps: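 Chemicals are dosed onto HepG2 cells transfected with multiple cis-promoter reporter constructs, and after 24 h reporter RNA is reverse-transcribed, PCR-amplified and resolved by capillary electrophoresis for fluorescence quantitation; activity is scored up or down against DMSO.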

The nature of assay [16]: ATG_SREBP_CIS: Attagene CIS-FACTORIAL HepG2 Assay for human Sterol Regulatory Element Binding (SREBP) (AID 2282962). The note with it: HepG2 Attagene cis-factorial SREBP reporter, mRNA; actives raise or lower the signal. The method, boiled down: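 mRNA induction of transfected cis-promoter reporters in HepG2 cells, 24 h post-dose. Detection: RT-PCR with 6-FAM-labelled products, HpaI digest, capillary electrophoresis. DMSO served as negative control and baseline.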

Assay [17] can be described thus: ATG_PBREM_CIS: Attagene CIS-FACTORIAL HepG2 Assay for human Phenobarbital-responsive Enhancer Module (PBREM) (AID 2282955). The note with it: HepG2 PBREM cis-reporter, Attagene multiplexed transcription; actives raise or lower the signal. An outline of the steps: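 Multiplexed cis-reporter readout in human hepatoma HepG2 cells; PBREM-regulated transcript quantified after 24 h exposure by fluorescent RT-PCR fragment analysis. Signal changes up or down fitted relative to DMSO.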

The target of assay [18] is Signal transducer and activator of transcription 3 (Homo sapiens) (UniProt P40763). Briefly: ATG_STAT3_CIS: Attagene CIS-FACTORIAL HepG2 Assay for human Signal Transducer and Activator of Transcription 3 (STAT3) (AID 2282963). As to conditions: HepG2, Attagene cis-factorial STAT3 reporter transcription; actives raise or lower the signal. The method, boiled down:
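HepG2 cells transiently transfected with cis-element-driven multiple reporter transcription units; after 24 h chemical exposure, reporter mRNA measured by RT-PCR, 6-FAM primer-extension labelling, HpaI digestion and capillary electrophoresis. Bidirectional fitting versus DMSO baseline.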

Assay [19] is described as follows: ATG_TA_CIS: Attagene CIS-FACTORIAL HepG2 Assay for human TA Basal Promoter (AID 2282964). The note with it: HepG2 Attagene CIS-factorial TA basal promoter reporter; actives raise or lower the signal. An outline of the steps: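 Background internal-marker endpoint from a 52-component HepG2 cis-reporter panel. Cells treated 24 h; reporter transcripts quantified via RT-PCR and CE fluorescence against DMSO baseline.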

Active and inactive are the calls of the source. Rule for the calls: active = hit-call score of the fitted dose curve at least 0.9, where 1 is the maximum; inactive = score below 0.9.

Hypoxia-inducible factor 1-alpha (Homo sapiens), sequence (Q16665 whole entry, looked up): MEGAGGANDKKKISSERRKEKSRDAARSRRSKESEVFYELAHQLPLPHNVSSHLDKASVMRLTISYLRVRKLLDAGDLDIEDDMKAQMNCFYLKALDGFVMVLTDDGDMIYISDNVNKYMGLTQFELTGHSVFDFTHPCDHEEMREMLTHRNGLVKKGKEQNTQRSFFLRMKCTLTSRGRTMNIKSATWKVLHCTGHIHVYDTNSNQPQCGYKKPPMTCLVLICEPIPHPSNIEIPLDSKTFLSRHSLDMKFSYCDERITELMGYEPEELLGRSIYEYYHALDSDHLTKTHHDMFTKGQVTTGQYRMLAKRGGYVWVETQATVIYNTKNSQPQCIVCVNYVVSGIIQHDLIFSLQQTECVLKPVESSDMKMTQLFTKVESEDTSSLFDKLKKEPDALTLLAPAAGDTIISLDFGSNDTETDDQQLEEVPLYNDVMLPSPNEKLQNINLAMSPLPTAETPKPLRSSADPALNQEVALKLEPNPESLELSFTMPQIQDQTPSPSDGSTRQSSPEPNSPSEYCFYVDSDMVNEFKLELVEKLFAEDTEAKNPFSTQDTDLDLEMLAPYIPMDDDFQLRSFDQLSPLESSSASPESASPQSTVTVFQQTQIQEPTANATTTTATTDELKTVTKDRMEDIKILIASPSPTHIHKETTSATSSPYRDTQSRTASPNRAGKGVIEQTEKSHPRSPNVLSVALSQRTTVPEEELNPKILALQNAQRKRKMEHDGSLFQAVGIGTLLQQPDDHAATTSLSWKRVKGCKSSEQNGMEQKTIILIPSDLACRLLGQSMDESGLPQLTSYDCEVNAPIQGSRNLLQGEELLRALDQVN
Transcription factor Sp1 (Homo sapiens), sequence (P08047 whole entry, looked up): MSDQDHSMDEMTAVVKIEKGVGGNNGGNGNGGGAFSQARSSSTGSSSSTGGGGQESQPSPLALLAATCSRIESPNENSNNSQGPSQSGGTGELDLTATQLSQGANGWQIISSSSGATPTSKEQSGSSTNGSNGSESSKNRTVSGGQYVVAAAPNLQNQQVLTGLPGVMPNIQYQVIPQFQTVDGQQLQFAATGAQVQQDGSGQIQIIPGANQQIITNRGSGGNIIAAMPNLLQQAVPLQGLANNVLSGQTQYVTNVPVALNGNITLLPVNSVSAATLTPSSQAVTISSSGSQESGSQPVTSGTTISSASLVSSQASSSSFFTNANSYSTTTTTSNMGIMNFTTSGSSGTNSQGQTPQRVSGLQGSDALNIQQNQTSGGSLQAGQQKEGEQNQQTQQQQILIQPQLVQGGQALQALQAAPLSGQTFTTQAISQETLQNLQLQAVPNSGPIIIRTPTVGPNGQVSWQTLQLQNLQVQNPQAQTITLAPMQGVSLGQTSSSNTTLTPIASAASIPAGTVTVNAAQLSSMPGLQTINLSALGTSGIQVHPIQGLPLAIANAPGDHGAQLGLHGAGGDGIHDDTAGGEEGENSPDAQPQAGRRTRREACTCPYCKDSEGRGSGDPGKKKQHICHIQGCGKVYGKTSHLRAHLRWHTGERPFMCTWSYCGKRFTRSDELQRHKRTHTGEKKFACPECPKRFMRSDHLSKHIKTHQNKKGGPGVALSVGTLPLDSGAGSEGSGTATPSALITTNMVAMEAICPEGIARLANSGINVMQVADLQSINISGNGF
Signal transducer and activator of transcription 3 (Homo sapiens), sequence (P40763 whole entry, looked up): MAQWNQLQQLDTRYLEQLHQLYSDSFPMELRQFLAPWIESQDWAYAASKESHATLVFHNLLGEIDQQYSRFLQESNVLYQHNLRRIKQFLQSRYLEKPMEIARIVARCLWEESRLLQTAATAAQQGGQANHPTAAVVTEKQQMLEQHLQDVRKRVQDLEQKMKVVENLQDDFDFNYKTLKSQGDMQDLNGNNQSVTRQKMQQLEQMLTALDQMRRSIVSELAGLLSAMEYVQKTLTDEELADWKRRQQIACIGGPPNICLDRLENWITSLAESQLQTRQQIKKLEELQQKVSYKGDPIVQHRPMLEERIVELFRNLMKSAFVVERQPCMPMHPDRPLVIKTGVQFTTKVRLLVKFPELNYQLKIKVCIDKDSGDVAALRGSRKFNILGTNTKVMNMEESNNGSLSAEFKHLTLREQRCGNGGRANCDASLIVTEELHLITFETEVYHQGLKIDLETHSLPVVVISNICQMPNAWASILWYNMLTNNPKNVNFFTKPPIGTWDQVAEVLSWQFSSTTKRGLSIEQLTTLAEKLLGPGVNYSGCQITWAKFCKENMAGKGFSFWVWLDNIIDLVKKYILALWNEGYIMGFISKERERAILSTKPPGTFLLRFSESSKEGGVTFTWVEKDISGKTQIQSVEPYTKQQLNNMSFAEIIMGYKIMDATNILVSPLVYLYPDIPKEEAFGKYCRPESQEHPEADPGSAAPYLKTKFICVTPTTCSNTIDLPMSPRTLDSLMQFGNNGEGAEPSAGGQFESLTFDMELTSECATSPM
Paired box protein Pax-6 (Homo sapiens), sequence (P26367 whole entry, looked up): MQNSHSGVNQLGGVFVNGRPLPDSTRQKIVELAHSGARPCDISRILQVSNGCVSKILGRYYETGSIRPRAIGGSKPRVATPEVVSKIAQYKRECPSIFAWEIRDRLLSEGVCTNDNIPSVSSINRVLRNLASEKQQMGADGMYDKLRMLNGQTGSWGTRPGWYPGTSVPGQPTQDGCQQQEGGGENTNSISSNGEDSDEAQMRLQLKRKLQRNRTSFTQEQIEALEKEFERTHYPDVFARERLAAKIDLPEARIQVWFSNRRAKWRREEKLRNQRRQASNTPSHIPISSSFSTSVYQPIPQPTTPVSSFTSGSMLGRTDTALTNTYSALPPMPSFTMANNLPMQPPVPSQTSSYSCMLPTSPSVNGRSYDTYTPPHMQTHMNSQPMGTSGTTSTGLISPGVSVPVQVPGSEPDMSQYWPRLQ

`Nc1cccnc1N`: the call in assay [1], in assay [2], in [3], in assay [4], in [5] and in assay [6] was inactive. In addition, the call in [7], in assay [8], in [9], in [10], in [11] and in [12] was inactive. Further, the call in assay [13], in [14], in assay [15] and in assay [16] was inactive.
As for `CCCCCCCCCCCCC[N+](C)(C)Cc1ccccc1`, the result in assay [1], in assay [2], in [3], in [4], in assay [5] and in assay [6] was inactive. Also, the result in assay [7], in [8], in assay [9], in assay [17], in [10] and in assay [11] was inactive. In addition, the outcome in [12], in assay [13], in assay [14], in assay [15], in [16] and in assay [18] was inactive. For the same compound, in [19], the call was inactive.
For `C#CC(O)CCC` (stereo not given), the call in [1], in [2], in [3], in assay [4], in assay [5] and in assay [7] was inactive. In addition, the call in [8], in [9], in assay [17], in assay [10], in assay [11] and in assay [12] was inactive. The compound was called inactive in [13], in [14], in assay [15], in [16], in assay [18] and in assay [19].
`CC1=CC2C3C=CC(C3)C2C1C` (stereo not given): the compound was classed as inactive in [1], in assay [2], in assay [3], in assay [4], in assay [5] and in [7]. Moreover, the result in [8], in assay [17], in assay [12], in assay [13], in [14] and in assay [15] was inactive. The compound was classed as inactive in assay [16] and in [18]. Also, the AC50 is 65800 nM (active) in assay [9] and 1590 nM (active) in assay [11].
With `Cc1cc(O)c(C(C)(C)C)cc1C(C)(C)C`, the compound was classed as inactive in assay [1], in [4], in assay [5], in assay [7], in [8] and in assay [17]. The compound was called inactive in [10], in assay [12], in assay [13] and in assay [14]. Further, the AC50 was 2870 nM (active) in [2]; 17200 nM (active) in assay [3]; 18000 nM (active) in [9]; 2920 nM (active) in assay [11]; 11100 nM (active) in [15]; 8330 nM (active) in assay [16].
As to `CCN=C1C=CC(=C(c2ccc(N(CC)CC)cc2)c2ccc(N(CC)CC)cc2)c2ccccc21`, the AC50 in assay [1] is 5550 nM (active); in assay [2] it was 911 nM (active); in assay [3], 916 nM (active); in assay [6], 1100 nM (active); in assay [8] it was 1010 nM (active); in [9], 1030 nM (active). Also, the AC50 is 1230 nM (active) in assay [11], 68 nM (active) in assay [13], 76.2 nM (active) in assay [14] and 1230 nM (active) in assay [19]. Also, the result in assay [4], in assay [5], in assay [7], in assay [12], in assay [15] and in assay [16] was inactive.
For the compound `CCOC(C=C(C)CCC=C(C)C)OCC`, the call in [1], in [2], in assay [3], in assay [4], in [5] and in assay [7] was inactive. Further, the call in assay [8], in [9], in assay [17], in [10], in assay [12] and in assay [14] was inactive. In addition, the outcome in assay [15], in [16] and in assay [18] was inactive. For the same compound, the AC50 in assay [11] is 31200 nM (active); in [13], 38300 nM (active).
Take `OCC(F)(F)C(F)(F)C(F)(F)CO`: the call in assay [1], in assay [2], in assay [3], in [4], in assay [5] and in assay [6] was inactive. For the same compound, the compound was called inactive in [7], in assay [8], in assay [9], in assay [10], in assay [11] and in assay [12]. Moreover, the compound was classed as inactive in [13], in assay [14], in assay [15], in assay [16] and in [19].

In general, AC50 refers to the concentration at which the activity in the assay is half-maximal.

The values are drawn from PubChem BioAssay (EPA / NIEHS).
